Screening results deposited in PubChem BioAssay by Johns Hopkins Ion Channel Center.
KCNQ2 inh: KCNQ2 (rat) channel inhibition; B-score at 10 µM; AID 2156; CHO-K1 KCNQ2, FluxOR thallium flux, 20 min; active compounds read low; 310,000 compounds, 1.1% hits;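 active = fluorescence ratio B-score at most minus 3 library SDs, with starting brightness B-score within 2 library SDs, cut at about -5.5 in these data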
Target sequence (O88943 whole entry, looked up): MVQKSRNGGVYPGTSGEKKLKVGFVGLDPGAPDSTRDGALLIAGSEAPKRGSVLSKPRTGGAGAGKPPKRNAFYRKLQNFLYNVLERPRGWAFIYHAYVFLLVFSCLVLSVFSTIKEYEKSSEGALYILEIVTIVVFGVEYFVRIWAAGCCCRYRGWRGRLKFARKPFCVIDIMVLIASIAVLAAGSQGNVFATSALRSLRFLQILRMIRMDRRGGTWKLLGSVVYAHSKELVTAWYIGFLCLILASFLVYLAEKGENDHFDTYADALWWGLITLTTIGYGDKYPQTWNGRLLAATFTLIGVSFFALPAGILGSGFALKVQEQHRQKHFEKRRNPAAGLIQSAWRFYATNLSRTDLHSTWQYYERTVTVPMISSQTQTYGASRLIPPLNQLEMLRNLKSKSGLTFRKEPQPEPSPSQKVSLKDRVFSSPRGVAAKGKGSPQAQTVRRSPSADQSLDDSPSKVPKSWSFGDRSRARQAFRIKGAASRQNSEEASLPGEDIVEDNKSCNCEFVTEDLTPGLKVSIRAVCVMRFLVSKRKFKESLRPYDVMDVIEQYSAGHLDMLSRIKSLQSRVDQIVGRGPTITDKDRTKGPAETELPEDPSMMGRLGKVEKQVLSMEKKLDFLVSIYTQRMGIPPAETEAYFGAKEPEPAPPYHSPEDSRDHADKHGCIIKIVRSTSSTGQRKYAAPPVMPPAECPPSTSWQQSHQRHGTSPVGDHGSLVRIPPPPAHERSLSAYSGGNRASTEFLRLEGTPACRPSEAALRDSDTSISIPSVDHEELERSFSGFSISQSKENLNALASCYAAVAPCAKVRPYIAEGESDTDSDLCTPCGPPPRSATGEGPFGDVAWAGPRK
KCNQ2 enhance: enhances the rat KCNQ2 potassium channel; O88943; CHO-K1 KCNQ2, FluxOR thallium flux fluorescence; active compounds read high; B-score at 10 µM; 310,000 compounds, 0.54% hits; AID 2239;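 active = fluorescence ratio B-score at least 3 SD of library B-scores, with initial fluorescence B-score within 3 of them, cut at about 5.3 in these data; same plate scores as AID 2156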;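 also: B-score of peak minus minimum over baseline fluorescence ratio after K+ and Tl+ stimulus; positive B-score means potentiation of KCNQ2 with more thallium influx and brighter signal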
Large screens that a line does not name were inactive. This is a sample that favours compounds with a hit; in the whole collection about 1.6% have one here.

Cn1c(-c2ccccc2)cc(=O)c2ccccc21	none (no result: KCNQ2 enhance)
C=CCc1cccc(/C=N/NC(=O)c2ccc3nc[nH]c3c2)c1O	none
O=C(Cn1cnc([N+](=O)[O-])n1)N/N=C/c1cc(Cl)ccc1O	none
CCOC(=O)N1CCN(Cc2nc3cc(NC(=O)c4ccco4)ccc3n2CC)CC1	none
COc1cc(/C=C2\CCn3c2nc2cc(C(=O)O)ccc2c3=O)ccc1OC(F)F	none (no result: KCNQ2 enhance)
COc1cccc(CN(C)C(=O)c2cc(-c3ccc(OC)c(OC)c3)nc3ccccc23)c1	KCNQ2 inh -6
CCOC(=O)c1oc2ccccc2c1COC(=O)CNC(=O)c1ccc(C)cc1	none
Cc1ccc(C)c(S(=O)(=O)N2CCN(C(=O)CSc3ccccc3)CC2)c1	none
O=C(Nc1ccc(NC(=O)C2CCCCC2)nc1)c1cccs1	none
CCS(=O)(=O)N1Cc2ccccc2CC1C(=O)NC(C)C12CC3CC(CC(C3)C1)C2 (configuration not stated)	none (no result: KCNQ2 enhance)
COc1ccc(Cl)cc1S(=O)(=O)Nc1ccc2c(c1)n(C)c(=O)n2C	none
Cc1ccc(/C=C/c2onc(C)c2S(=O)(=O)N2CCC(C(=O)NC(C)(C)C)CC2)cc1	none (no result: KCNQ2 enhance)
CCOc1ccc(C(=O)Nc2ccc(NC(=O)c3ccccc3)c(C)c2)cc1[N+](=O)[O-]	none
CC(C)c1nc(SCC(=O)N2CCCc3ccccc32)c2c(=O)n(C)c(=O)n(C)c2n1	none
O=C(NCC(c1cccs1)N1CCOCC1)c1ccccc1NS(=O)(=O)c1cc([N+](=O)[O-])ccc1Cl (configuration not stated)	none (no result: KCNQ2 enhance)
N#CCCN(C(=O)COC(=O)CCc1c[nH]c2ccccc12)c1ccc(F)cc1	none (no result: KCNQ2 enhance)
O=c1c2ccccc2sc2ccc(C#CC3(O)CCCCC3)cc12	none (no result: KCNQ2 enhance)
COc1ccc(-n2c(COc3cccc4cccnc34)nnc2SCC(=O)O)cc1	none
O=C(NCCCN1CCOCC1)c1cc(-c2ccc3c(c2)OCO3)nc2ccccc12	none (no result: KCNQ2 enhance)
CCCN1CCC(NCC(C)c2ccccc2)CC1 (configuration not stated)	none
Clc1nnc(N/N=C/c2ccccc2)c2ccccc12	none
COC(=O)C(CC(=O)c1ccc(Cl)cc1)c1ccc(C(C)C)cc1 (configuration not stated)	KCNQ2 inh -5.9
Cc1cc(C)c(NC(=O)CNC(=O)COC(=O)CN2C(=O)NC3(CCCC3)C2=O)c(C)c1	none
Cc1[nH]n(-c2ccccc2)c(=O)c1C(C[N+](=O)[O-])c1ccccc1Cl (configuration not stated)	none (no result: KCNQ2 enhance)
Cc1cc(C)n(-c2nc(SCC(=O)O)c3c4c(sc3n2)COC(C)(C)C4)n1	none (no result: KCNQ2 enhance)
CC(=O)Nc1ccc(NCc2ccc(C)s2)cc1	none
COc1ccc(/C(O)=C2\C(=O)C(=O)N(c3cc(C)on3)C2c2cccc(OC)c2OC)cc1C (configuration not stated)	none
Cn1cccc1/C=N/NC(=O)C12CC3CC(CC(C3)C1)C2	none (no result: KCNQ2 enhance)
Cc1cc(C)nc(N=Nc2c(O)n(Cc3ccc(Cl)cc3)c3ccccc23)n1	KCNQ2 inh -5.9
COc1ccc(CN(C)C(=O)c2cccc(NS(=O)(=O)c3ccccc3)c2)c(OC)c1	none (no result: KCNQ2 enhance)
COc1cc(OC)c(-c2noc(C(=O)OC(C)(C)C)c2C(=O)OC(C)(C)C)c(OC)c1	none (no result: KCNQ2 enhance)
Cc1ccc(C(C[N+](=O)[O-])c2c(N)n(C)c(=O)n(C)c2=O)cc1 (configuration not stated)	KCNQ2 inh -8
Clc1ccc2nc(N3CCNCC3)nc(-c3ccccc3)c2c1	KCNQ2 inh -5.9
CC(C)NC(=O)CN1CCN(C(=O)c2ccc3oc(CCCc4ccccc4)nc3c2)CC1	none (no result: KCNQ2 enhance)
Clc1ccc(-c2nc(NCCCN3CCOCC3)c3ccccc3n2)cc1	KCNQ2 inh -7.9
COc1ccccc1-c1cnn2c(NCCc3ccccc3)cc(C)nc12	KCNQ2 inh -7.13
O=C(c1ccc(Cl)c(Cl)c1)N1CCC(=O)N(C(COCc2ccc(Cl)cc2)Cc2ccccc2)CC1 (configuration not stated)	KCNQ2 inh -5.9
COC(=O)C1(C(F)(F)F)C2C=CC(C2)N1S(=O)(=O)c1ccc(C)cc1 (configuration not stated)	none (no result: KCNQ2 enhance)
Cc1cc(C)cc(NC(=O)CN2CCN(CCN=CC3=C(O)CC(c4ccc(Cl)cc4)CC3=O)CC2)c1 (configuration not stated)	none (no result: KCNQ2 enhance)
COc1ccccc1CN(C)C(=O)C(c1ccccc1)c1ccccc1	KCNQ2 inh -5.63
Cc1cc(Cl)ccc1NC(=O)CSc1nnc(-c2ccncc2)n1Cc1ccco1	none
Cc1oc2cc3oc(=O)cc(C)c3cc2c1C	none
c1cncc(-c2nc(N3CCCCCC3)c3ccccc3n2)c1	KCNQ2 inh -7.4
Cc1ccc(SCCN2CCC(O)CCC2=O)cc1 (configuration not stated)	none (no result: KCNQ2 enhance)
Cc1csc(C(C)N(C)C(=O)c2ccc(OC3CCN(Cc4ccccn4)CC3)cc2)n1 (configuration not stated)	none (no result: KCNQ2 enhance)
COc1ccc(/C(N)=N/OC(=O)Cc2cccs2)cc1OC	none
CCn1c(=O)c2cc(C(=O)N(C)c3cc(C)ccc3OC)sc2c2ccccc21	KCNQ2 inh -6.4
Cc1nc(C(=O)Nc2cccc(Cl)c2)nn1-c1cc(OC(C)C)c(Cl)cc1Cl	none (no result: KCNQ2 enhance)
Cc1ccccc1OCC(O)CNC1CCC(NCC(O)COc2ccccc2C)CC1 (configuration not stated)	KCNQ2 inh -7.7
O=C(CCc1ccccc1)NC(=S)Nc1cc(C(F)(F)F)ccc1N1CCOCC1	KCNQ2 inh -6.2
CCc1ccc2oc(C(=O)NCC(c3ccc(OC)cc3)N3CCCCC3)c(C)c2c1 (configuration not stated)	KCNQ2 inh -7.06
Cc1sc2nc(-c3ccccn3)[nH]c(=O)c2c1-c1ccccc1	KCNQ2 enhance 12.8
CCc1nc2ccccc2c(C(=O)OCC(=O)C(C)(C)C)c1C	none
O=C(Nc1ccc(Br)cc1)NC1CCCCCCC1	none (no result: KCNQ2 enhance)
Cc1ccc(-c2csc3nc[nH]c(=S)c23)cc1C	KCNQ2 enhance 10
CSCCC(NC(=O)COc1ccccc1)C(=O)N1CCN(C(C)=O)CC1 (configuration not stated)	none
CCOC(=O)N1CCN(C(=O)c2cn(CC)c3ccc(S(=O)(=O)N(C)C4CCCCC4)cc3c2=O)CC1	none
O=C(O)CC1(CC(=O)Nc2ccc3ccccc3c2)CCCCC1	none (no result: KCNQ2 enhance)
Clc1ccc(CSc2nncn2-c2ccc3c(c2)OCCO3)cc1	KCNQ2 inh -7.7
CCC(C)C(NS(=O)(=O)c1ccc(C)cc1)C(=O)N1CCOCCOCCOCC1 (configuration not stated)	none (no result: KCNQ2 enhance)
O=C(NC1CCN(Cc2ccccc2)CC1)c1ccccc1Cl	none
CCc1ccc(S(=O)(=O)Nc2nnc(N)s2)cc1	none (no result: KCNQ2 enhance)
CC(=O)c1c(C)nc2ccc(Br)cc2c1-c1ccccc1	KCNQ2 inh -7.8
O=C(/C=C/c1cn(-c2ccccc2)nc1-c1cccc(Cl)c1)N1CCN(c2ccccn2)CC1	KCNQ2 inh -5.68
O=C(Cc1ccccc1)Nn1c(-c2ccccc2)nc2ccccc2c1=O	KCNQ2 enhance 8.4
CN(C)CCNc1nc(-c2ccco2)c2c(c1C#N)CC(C)(C)OC2	none (no result: KCNQ2 enhance)
CCOC(=O)c1c(C)nc2c(c1-c1cc(OC)ccc1OC)C(=O)c1ccccc1-2	none
CC1CCC(NC(=O)C(Cc2ccccc2)n2cccc2)CC1 (configuration not stated)	KCNQ2 inh -5.8
Cc1c(C(=O)O)c(C(=O)O)c2n1CCS2	none (no result: KCNQ2 enhance)
Cc1cc(C)nc(NCC(O)COc2ccccc2C)n1 (configuration not stated)	KCNQ2 inh -5.9
Cc1ccccc1COC[C@H](CC(C)C)N1CCN(C(=O)c2cccc(C(F)(F)F)c2)CCC1=O	KCNQ2 inh -6.9
COc1ccc(S(=O)(=O)N2CCCC(C(=O)N3CCOCC3)C2)cc1Cl (configuration not stated)	KCNQ2 inh -5.6
O=C(Nc1ccc(F)c(F)c1)c1cnc(-c2ccccc2)nc1-c1ccccc1	KCNQ2 inh -5.62
CCCC[C@@H]1C[C@H]1[C@@H](NC(=O)c1ccco1)c1ccc(Cl)cc1	none (no result: KCNQ2 enhance)
CCN(c1ccccc1)S(=O)(=O)c1ccc(F)c(C(=O)O)c1	none
COc1ccc(C)cc1Nc1n[n+](-c2ccccc2)c(-c2ccc(N(C)C)cc2)s1	KCNQ2 inh -5.74
COc1cccc(CC(=O)OCC(=O)N(C)CC(=O)Nc2ccc(F)cc2)c1	none
